High-throughput results as filed in PubChem BioAssay.
Pf growth 48h: inhibits P. falciparum growth in the first generation, 48 h; 310,000 tested, 5.9% active; P. falciparum luciferase growth in erythrocytes, 48 h; Potency, µM (titrated, usually from 28.7 µM), for the others: at the highest dose activity change, negative = inhibition, most hits filed as inhibitors; note: potency is the fitted concentration of half-maximal effect
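Erythrocytes infected with P. falciparum carrying an integrated firefly luciferase reporter (2% hematocrit, 0.1% parasitemia final) were exposed to compounds in RPMI 1640 with 0.5% Albumax at 37 C, 5% CO2. Growth inhibition was scored as reduced luminescence.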
Marburg entry inh: inhibitors of Marburg virus binding or cell entry; Marburg virus pseudotyped entry inhibition, cell reporter; Potency, µM (highest dose often 37.8 µM), without a hit: at the top dose activity change, negative = inhibition, actives largely listed as inhibitors; AID 540276; 300,000 tested, 1.8% active; calls by dose curve; tested in HEK293 cells; note: potency is the fitted concentration of half-maximal effect
HCV inhibitor: blocks hepatitis C virus; Huh7.5.1 HCVcc-Cre infection, luciferase reporter, 44 h; Potency, µM (top dose mostly 41.8 µM), for the others: at the highest dose activity change, negative = inhibition, hits mostly inhibitors; 340,000 tested, 3.4% active; AID 651820; note: potency is the fitted concentration of half-maximal effect
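Luciferase read-out (15 sec integration) after a 15 min room-temperature substrate step quantifies HCVcc-Cre infection. Cells, 1,000 per well, had compound added 4 h post-plating, then virus at ~0.5 moi, and were cultured 44 h.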
Lassa entry inh: Lassa virus entry inhibition; Lassa virus pseudotype entry inhibition, cell reporter; Potency, µM (titrated, usually from 37.9 µM), without a hit: top-dose activity change, negative = inhibition, most hits filed as inhibitors; 300,000 tested, 1.2% active; AID 540256; calls by dose curve; tested in HEK293 cells; note: potency is the fitted concentration of half-maximal effect; nearly all actives have a fitted effect of over 50% in size
Pf growth 96h: P. falciparum growth inhibition at 96 hours. P. falciparum luciferase reporter growth, 96 h. Potency, µM (highest dose often 28.7 µM), for inactives: top-dose activity change, negative = inhibition, hits mostly inhibitors. 320,000 tested, 6.9% active; note: potency is the fitted concentration of half-maximal effect
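Cell-based qHTS: luciferase-tagged P. falciparum in erythrocytes (2% hematocrit, 0.05% parasitemia final) incubated with compounds for 96 hours, 37 C, 5% CO2; luciferase detection reagent then added and luminescence measured.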
HCMV inh: inhibitors of human cytomegalovirus; HFF cells, HCMV-luciferase reporter, 72 h; stronger effect = lower value; activity change, negative = inhibition, % at 57.5 µM; 410,000 tested, 4.5% active; in the data active = activity change below about -60%; inconclusive = no clear call, values can overlap the other calls; inactive = above about -39%
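Cell-based, HFFs, 1000 cells/well, 16 h 37C; cpds in DMSO + HCMV-luc, MOI 1 PFU/cell; 72 h 37C; OneGlo luminescence after 5 min RT; norm. to buffer vs Salinomycin 10uM.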
An asterisk follows results filed as active; ? = inconclusive; . = not tested or not shown; [ ] = remark or other dose. In the library only some 14% were active in any assay of this set; here they are far more common. Unless noted, calls come from the whole dose curve; as a rule, active = well fitted inhibition curve with a large enough effect; inconclusive = small, poorly fitted or top-dose-only effect, or another doubt; inactive = no such curve, though single readings can be large or run the other way. % is set by controls: 0 for no effect and ±100 for the full control effect.

SMILES	Pf growth 48h	Marburg entry inh	HCV inhibitor	Lassa entry inh	Pf growth 96h	HCMV inh
N#CC1(NC(=O)Cn2ncc(Cl)c(Cl)c2=O)CCCCC1	3%	?	4.5µM*	?	4%	-14
O=C(c1nc(-c2ccccc2)n(-c2ccccc2)n1)N1CCN(S(=O)(=O)c2ccccc2)CC1	9.3µM*	-24%[46.1 µM]	-48%	?	.	?
COC(=O)C1=C(C)N(Cc2cccc(C(F)(F)F)c2)C(=NCc2ccc(C(F)(F)F)cc2)NC1c1cccc(F)c1 (stereo not drawn)	.	.	.	.	.	-99*
COC(=O)c1ccc(OCC(O)Cn2cnc3cc(C)c(C)cc32)cc1 (stereo not drawn)	.	.	.	-28%[46.1 µM]	.	19
COc1ccc2oc(C(=O)Nc3ccc(S(=O)(=O)N(C)C4CCN(C)CC4)cc3)c(C)c2c1	5.9µM*	.	11µM*	.	?	-112*
CN(C(=O)CSc1nnc(-c2ccc(F)cc2)n1C)C1CCS(=O)(=O)C1 (stereo not drawn)	.	.	10%	.	.	-17
COc1ccc(OCCOC(=O)c2ccc(-n3cnnn3)cc2)cc1	.	0%	1%	4%	?	-2
COc1cccc(-c2cnc(C(O)c3c(C)cc(C)cc3C)[nH]2)c1 (stereo not drawn)	.	.	.	.	.	-27
CN1CCCN(C(c2ccccc2)c2ccc(Cl)cc2)CC1 (stereo not drawn)	13µM*	?	1.3µM*	13µM*	6.7µM*	?
Cc1cccc(C(O)c2cnc(C)n2Cc2ccccc2)c1 (stereo not drawn)	.	.	.	.	.	-35
Cc1nc2c(OCc3ccc(C#N)cc3)cccn2c1N(C)Cc1cccs1	.	.	.	.	.	-12
Cc1cc(C)c2c(N)c(-c3nnc(SCc4ccc(Cl)cc4)n3C)sc2n1	-4%	-5%	20%	11%	21%	?
O=c1c(-c2ccc3c(c2)OCCO3)coc2c(CN3CCOCC3)c(O)ccc12	-30%	10%	-10%	6%	12µM*	93
O=Cc1c(Cl)nc2ccccn12	8%	7%[46.1 µM]	9%	15%	28%	-35
Cc1cccc(-n2nnnc2S(C)(=O)=O)c1	.	.	.	?	.	-108*
COc1cc2c(cc1OC)C(C)N(C(=O)C1COc3ccccc3O1)CC2 (stereo not drawn)	-27%	?	?	?	.	-65*
CCOC(=O)c1cccc(NC(=O)c2ccc3c(c2)nnn3C2CCCC2)c1	.	.	.	9%[46.1 µM]	.	-15
COc1ccc(-n2c(=O)c3c4c(sc3n(CC(=O)NCc3ccco3)c2=O)CCC4)c(OC)c1	?	-8%	13µM*	-3%	6%	.
COc1ccc2cc(C(C)C(=O)Nc3cccc(S(=O)(=O)N(C)C)c3)ccc2c1 (stereo not drawn)	?	?	25µM*	?	?	-29
Cc1ccc2c(=O)c(C(=O)c3ccccc3)cn(CC(=O)Nc3ccc4c(c3)OCCO4)c2n1	.	.	.	-8%[46.1 µM]	.	4
COc1cc(OC)c(OC)cc1/C=N/n1c(C)nc2ccccc2c1=O	0%	14%[46.1 µM]	7%	-2%[46.1 µM]	?	-38
COc1ccc(CC(=O)OCC(=O)NCc2ccco2)cc1OC	4%	5%	16%	-3%	19%	-1
COc1ccccc1CCNC(=O)C(=O)NCC1OCCCN1S(=O)(=O)c1ccc(F)cc1C (stereo not drawn)	-28%	-20%	10µM*	?	?	-75*
COc1cccc(Oc2cn[nH]c2-c2ccc(O)cc2O)c1	5.2µM*	?	?	7%	19%	-16
Cc1cccc(Oc2nc3ccccn3c(=O)c2/C=C(\C#N)C(=O)NC2CCS(=O)(=O)C2)c1C (stereo not drawn)	?	?	-4%	?	?	-96*
SMILES	Pf growth 48h	Marburg entry inh	HCV inhibitor	Lassa entry inh	Pf growth 96h	HCMV inh
CCc1ccc(OC)c(S(=O)(=O)N2CCN(C(=O)c3ccco3)CC2)c1	-2%	.	-4%	.	?	47
Cc1ccc(-c2nnn(CC(=O)N(CC(=O)NC3CCCC3)c3cnc4ccccc4c3)n2)o1	?	-4%	1%	-6%	9.3µM*	-103*
CCOP(=O)(c1ccc(N(C)C)cc1)C(O)c1ccccc1 (stereo not drawn)	12µM*	?	-24%	9%	.	-83*
COc1cccc(NC(=O)CN2CCc3ccccc3C2)c1	-5%	.	-1%	.	-12%	58
CCSc1nc2sc3c(c2c(=O)[nH]1)CC(C)(CC)OC3 (stereo not drawn)	?	0%	-20%	26%	21%	45
C=CC[C@@H]1C=C[C@H](ON=C(C)CCN2CCCc3nc(C)c(C)cc32)[C@H](CO)O1	.	23%[14.2 µM]	.	.	.	.
Cc1cccc(Cl)c1NC(=O)N1CCCN(c2nc3ccc(Cl)cc3s2)CC1	?	.	7.1µM*	.	?	-35
COc1cccc(F)c1-c1nc2ccccc2n1C(C(=O)Nc1c(C)cccc1C)c1ccccc1 (stereo not drawn)	.	.	.	.	.	-33
O=C(CCC1CCCN(C(=O)c2cccnc2)C1)NCc1ccccc1F (stereo not drawn)	12%	-16%	4%	-10%	-13%	31
FC(F)Sc1ccc(NC(=S)N2CCN(c3ccccn3)CC2)cc1	10%	?	?	.	-15%	-2
CCC1CN(C(=O)Nc2cc(C)ccc2OC)c2cc(Cl)ccc2O1 (stereo not drawn)	.	.	.	0%[46.1 µM]	.	-61*
Cc1nc2ncnn2c(C)c1CCC(=O)N1CCN(c2ccccc2)CC1	.	5%[46.1 µM]	.	9%[46.1 µM]	.	7
CN(C)c1cccc(NC(=O)C2Cc3c(-c4ccc(Cl)cc4)ccnc3O2)c1 (stereo not drawn)	.	.	.	.	.	-29
